The results in this text go back to PubChem BioAssay (NCI).

In the assay the test system is HL-60(TB) leukemia. Description: NCI-60 one-dose screen, 48 h (100 = growth as untreated, 0 = no growth, -100 = all killed). The following applies: 10 µM unless noted.

About 83,000 compounds went through this panel and 20% of them were active in at least one assay; those are over-represented in the sample as a whole.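 Compound tested at a single concentration for 48 hours in 96-well plates; a percent growth value below 10 was scored as active.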 Values without a mark were called inactive. Calls of active or inactive are those of the source.

For `CC(=O)Nc1nc2c(c(N)c1C#N)C(c1cccc(Cl)c1)C1=C(CCCC1=O)N2c1sc2c(c1C#N)CCCC2` (stereo unspecified), the growth is 5.89% (active).

As for `NNC(=O)c1nc2ccccc2[nH]1`, the growth is 101%.

In the case of `CCC(C)(CC)c1ccc(O)c(C)c1`, the growth was 105%.

As for `CCN=C1C=CC(=C(c2ccc(N(CC)CC)cc2)c2ccc(N(CC)CC)cc2)c2ccccc21`, the growth was -31.1% (active).

On to `Nc1ncc(-c2ccc3ncnc(N4CCc5ccc(Cl)cc54)c3c2)cn1`, for which the growth was -51.1% (active).

As to `O=C(O)c1cn(C2CC2)c2cc(N3CCN(Cc4c(O)ccc5ccccc45)CC3)c(F)cc2c1=O`, the growth is 71.6%.

As to `Cc1ccc(NC(=O)c2sc3nc(C)c(Br)c(C)c3c2N)cc1`, the growth was 95.2%.

`Cc1ccc(-n2nc3c(c(C#N)c2=O)CC(c2ccccc2[N+](=O)[O-])C([N+](=O)[O-])=C3O)cc1` (stereo unspecified): the growth is 91.6%.

For the compound `COc1ccc2c(c1)[n+](=O)c(C(=O)/C=C/c1cc(OC)c(OC)c(OC)c1)c(C)n2[O-]`, the growth is 42.6%.

For `CCCCCCCC1(C)NC(=O)NC1=O` (stereo unspecified), the growth was 100%.

Regarding `Cn1c([N+](=O)[O-])cnc1C=C1C(=O)c2ccccc2C1=O`, the growth is 4.69% (active).

In the case of `CCN(CC)c1ccc(/C=C/C(=O)c2cccc(NS(C)(=O)=O)c2)cc1`, the growth is 9.82% (active).

As for `C=C(C)[C@@H]1CCC[C@]2(C(=O)N3CCN(C)CC3)CC[C@]3(C)[C@@H](CC[C@@H]4[C@@]5(C)CC/C(=N\NC(=O)c6ccncc6)C(C)(C)[C@@H]5CC[C@]43C)[C@@H]12`, the growth is 82.8%.

As for `CCN(CC)c1ccc(C2=NN(C(C)=O)C(c3cc(OC)c(OC)c(OC)c3)C2)cc1` (stereo unspecified), the growth was -42% (active).

Take `O=C(Nc1ccccc1O)c1ccc(Oc2cccc(C(=O)Nc3ccccc3O)c2)cc1`: the growth was -40.4% (active).

With `Cc1ccc(N(CC(=O)Nc2ccc(S(=O)(=O)NC3CCN(C)CC3)cc2)S(=O)(=O)c2ccc(Cl)cc2)cc1`, the growth was 75.7%.

As for `COc1ccc(-c2nc3ccccn3c2/C=C/C(=O)c2cc(OC)c(OC)c(OC)c2)cc1OC`, the growth was 9.67% (active).

On to `C[n+]1c2ccccc2nc2ccccc21`, for which the growth is 13.3%.

Turning to `CC1CN(C2CCCCC2)C(=S)N(c2ccccc2)C1=O` (stereo unspecified), the growth is 85%.

For `CN1CCN(Cc2ccc(NC(=O)c3cncc(C#Cc4c(N)ncc5cc(F)ccc45)c3)cc2C(F)(F)F)CC1`, the growth is -46.2% (active).

With `CCOC(=O)CNN`, the growth is 113%.

For the compound `Cc1cc(Nc2nc(C(=O)Nc3ccccc3)nc3ccccc23)n[nH]1`, the growth was 63.5%.

Regarding `COc1cccc(-c2nn(C)c3sc(C(=O)NCCN4CCN(c5ccccc5F)CC4)cc23)c1`, the growth is 8.08% (active).

Consider `COc1cc(C)c(Cc2cnc(N)nc2N)cc1OC`, for which the growth is 129%.

With `O=C(/C=C/c1ccc([N+](=O)[O-])cc1)c1cccc(Nc2nc(Nc3ccccc3)nc(Nc3ccccc3)n2)c1`, the growth is 85.1%.

As to `Cc1oc2nc[nH]c(=O)c2c1C(=O)/C=C/c1ccc(Br)cc1`, the growth was -4.98% (active).

`O=C(O)c1cccc2c1C(=O)N(c1ccc3c(c1)Cc1ccccc1-3)C2=O`: the growth was 112%.

Consider `Nc1ncnc2c1ncn2C1OC(COC(c2ccccc2)(c2ccccc2)c2ccccc2)C(O)C1O` (stereo unspecified), for which the growth is 8.77% (active).

On to `COC(=O)c1c2c(c(C)[n+]([O-])c1C)C(=O)C=C(NCc1ccc(Cl)cc1)C2=O`, for which the growth was -30.5% (active).

Consider `CC1(c2ccccc2)NC(=O)NC1=O` (stereo unspecified), for which the growth is 104%.

Regarding `CCOC(=O)C(Br)=P(c1ccccc1)(c1ccccc1)c1ccccc1`, the growth is 94.2%.

Turning to `CCC1CCCCN1C(=S)N/N=C(\C)c1ccccn1` (stereo unspecified), the growth was 8.04% (active).

With `O=C(O)CCCN1C(=O)NC2(C1=O)c1ccccc1-c1ccccc12`, the growth is 101%.

Regarding `c1ccc(-c2nc([P+](c3ccccc3)(c3ccccc3)c3ccccc3)c(N3CCOCC3)o2)cc1`, the growth was -12% (active).

Turning to `C=C(C)[C@@H]1CC[C@]2(C(=O)N3CCN(C)CC3)CC[C@]3(C)[C@H](CC[C@@H]4[C@@]5(C)C/C(=C/c6ccncc6)[C@H](O)C(C)(C)[C@@H]5CC[C@]43C)[C@@H]12`, the growth was -25.2% [100 µM] (active).

`N#Cc1cnn2c(-c3ccc(Cl)cc3)nc(NCCc3ccccc3)nc12`: the growth was 85.1%.

Regarding `Nc1nc(NC(=O)Nc2ccc(C(=O)O)cc2)nn1-c1ccc(S(N)(=O)=O)cc1`, the growth is 102%.

For the compound `CCOC(=O)C(CC(c1ccccc1)N1CCCCC1)[N+](=O)[O-]` (stereo unspecified), the growth was 73.4%.

Regarding `CCN1C(=O)N(CC)C2C1NN=c1s/c(=C\c3ccc(F)cc3)c(=O)n12` (stereo unspecified), the growth was -47% (active).

As for `CNC(=O)c1cc(Oc2ccc3nc(NC(=O)c4ccc5ncccc5c4)sc3c2)ccn1`, the growth was 87.8%.

For `CCOC(=O)c1c2c(cn1Cc1ccccc1)-c1oncc1CC2`, the growth was 98.6%.

As to `COc1cccc2c1C(=O)c1c(O)c3c(c(O)c1C2=O)C[C@@](O)(C(=O)COC(=O)c1ccccc1)C[C@@H]3OC1CC(N)C(O)C(C)O1` (stereo partly specified), the growth was -74.8% (active).

On to `CCOC(=O)C1=C(C)C(Cl)=N/C1=C\c1[nH]c(Cl)c(C)c1C(=O)OCC`, for which the growth was 95%.

As to `CC(=O)N1N=C2N(Cc3ccccc3)C(=O)c3c(sc4c3CCCC4)N2C1c1cn(-c2ccccc2)nc1-c1ccc(Cl)cc1` (stereo unspecified), the growth is 88.5%.

Turning to `COc1cc2oc(-c3cccc(C(=O)Nc4ccc(Cl)cc4)c3)cc(=O)c2c(OC)c1OC`, the growth is -11.1% (active).

On to `C=Cc1cnc(Nc2ccc(OC)cc2)nc1NCCCNC(=O)C1CCC1`, for which the growth was 14.6%.

`O=C1COc2ccccc2C(=O)N1CCCCN1CCCCC1`: the growth is 75.3%.

In the case of `CCN(CC)CCN1C(=O)c2c(c3c4ccccc4[nH]c3c3ccc4ccccc4c23)C1=O`, the growth is -23.7% (active).

Turning to `CSc1nc(NCCN2CCOCC2)c(C#N)c(-c2cccc([N+](=O)[O-])c2)n1`, the growth is 100%.

With `C=C1C(=O)O[C@@H]2[C@@H]3O[C@@](C)(CC/C=C(\C)CCC[C@@H]2C)[C@H](O)C[C@@H]13`, the growth is 14.4%.

With `COc1ccc(-c2cn3c(C(=O)Nc4ccccc4Cl)c(-c4ccccc4)c4c3n2CCCC4)cc1`, the growth is 83.4%.

As to `Cc1cc(C)nc(SC2=C(Nc3ccc(O)cc3)C(=O)N(Cc3ccccc3)C2=O)n1`, the growth is 60.6% [40 µM].

Consider `O=C(O)c1cccnc1Br`, for which the growth is 110%.

For the compound `O=C1Cc2c(sc3c(F)cccc23)C(c2ccccc2[N+](=O)[O-])N1` (stereo unspecified), the growth is 116%.

As to `CN(C)C/C=C/C(=O)Nc1cc2c(Nc3cccc(Cl)c3F)ncnc2cc1OCCOC(F)F`, the growth is 43.2%.

For the compound `COc1ccc(C(=O)NCCNc2nccc(-c3c(-c4ccc(F)cc4)nc4sccn34)n2)cc1`, the growth is 88.9%.

As to `COc1cc2c(c(OC)c1OC)CCc1cnoc1-2`, the growth was 114%.

On to `C[C@H]1[C@H](C)CC[C@]2(C(=O)O)CC[C@]3(C)C(=CC[C@@H]4[C@@]5(C)C[C@@H](Cc6cn([C@@H]7O[C@H](CO)[C@@H](O)[C@H](O)[C@H]7O)nn6)[C@H](O)C(C)(C)[C@@H]5CC[C@]43C)[C@H]12`, for which the growth is 91%.

`N#Cc1cnc2cc(OC[C@H](O)CO)c(NC(=O)CC3CSSC3)cc2c1Nc1ccc(OCc2cccc(F)c2)c(Cl)c1`: the growth is -83.4% (active).

As to `COc1cccc(Nc2nccc(Nc3ccc4[nH]ncc4c3)n2)c1`, the growth is -62.3% (active).

For the compound `CCCSc1nc2ccc(C)cc2cc1/C=[N+](\[O-])c1ccccc1`, the growth is 14.1%.

On to `O=C(Nc1ccc(Cl)cc1)c1cc2c(cc1O)[nH]c1ccccc12`, for which the growth is -24.5% (active).

As for `COc1ccc(C2CC(=O)Nc3c2c(C)nn3-c2nc3ccccc3[nH]2)cc1OC` (stereo unspecified), the growth was 31.9%.

In the case of `O=C1C(=O)c2ccccc2C(O)=C1CCCc1ccc(Oc2ccccc2)cc1`, the growth was 44.3%.

As to `COc1ccc(C2CC(c3ccccc3)=Nc3ccccc3S2)cc1` (stereo unspecified), the growth was 85.7%.

For `Nc1ccc(S(=O)(=O)Nc2cc(I)cc(I)c2)cc1`, the growth was -75% (active).

Regarding `CCS/C(Nc1ccccc1)=C(\C#N)C(=O)Nc1ccc(OC)cc1`, the growth is -15.6% (active).

Take `C=C1C(=O)O[C@H]2[C@H]1CC/C(COC(=O)CCCC(=O)OC/C1=C/CC[C@@]3(C)O[C@H]3[C@H]3OC(=O)C(=C)[C@@H]3CC1)=C\CC[C@@]1(C)O[C@@H]21`: the growth was -41.8% (active).

Turning to `O=C(Cc1nc2cc(Cl)c(Cl)cc2nc1CC(=O)c1cccnc1)c1cccnc1`, the growth is 39.6%.

As for `Cc1ccccc1OCC(O)COc1ccccc1C`, the growth was 128%.

As to `COC(=O)CCc1cc(O)c2c(c1)[C@@H](C(=O)OC)[C@H](c1ccc(O)c(O)c1)O2`, the growth was 9.9% (active).

Turning to `Fc1ccc(COc2ccc(Nc3ncnc4sc5c(c34)CCCC5)cc2)cc1`, the growth is 87.4%.

Turning to `C[N+](C)(C)CN1C(=O)c2ccccc2C1=O`, the growth was 96.1%.

`NS(=O)(=O)c1ccc(C(=O)N=Nc2c(O)[nH]c3c(F)cccc23)cc1`: the growth is 102%.

As for `O=C(Nc1ccc2ccccc2c1)c1cc2ccccc2cc1O`, the growth is 79.7%.

`O=C(CNCCO)Nc1ccc2ncnc(Nc3ccc(OCc4cccc(F)c4)c(Cl)c3)c2c1`: the growth was 86.9%.

Turning to `COc1ccc(C2C=C(c3ccc(Cl)c(Cl)c3)N=C3SC(C)=CN32)cc1` (stereo unspecified), the growth was 83.3%.

With `Cc1ccc(-c2csc(NC(=O)CSc3nc(-c4ccccc4)cc(=O)[nH]3)n2)cc1`, the growth was 49.4%.

On to `Cn1c(=O)c2[nH]c(SCC(=O)Nc3ccc(C(=O)/C=C/c4ccccc4Cl)cc3)nc2n(C)c1=O`, for which the growth was 98.6%.

Turning to `COc1ccccc1-n1c(SCc2cc(OC)c(OC)c(OC)c2)nc2ccc(Cl)cc2c1=O`, the growth was -19.6% (active).

As for `COc1ccc2c(c1)C(Br)=C(CCO)C2c1ccccc1` (stereo unspecified), the growth is 1.04% (active).
